Source: PubChem BioAssay (NCI)
Values joined by “and” are separate entries in the source; they are usually repeats but may differ in a detail not shown here. Identical values can stand only once. This is part of a sample that, as a whole, favours compounds with a hit. Of some 83,000 tested, about 20% had one in any assay.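 Activity criterion: percent growth below 10, measured after cells in 96-well plates were exposed to a single compound concentration for 48 hours.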 Active and inactive are the calls of the source.

How the values were obtained:
Assay in all cases: NCI-60 one-dose screen, 48 h (100 = growth as untreated, 0 = no growth, -100 = all killed)
Details in all cases: 10 µM unless noted
MALME-3M melanoma = system: MALME-3M melanoma
MDA-MB-231 breast = system: MDA-MB-231 breast
RXF 393 renal = system: RXF 393 renal
SF-268 CNS = system: SF-268 CNS
SF-295 CNS = system: SF-295 CNS
SF-539 CNS = system: SF-539 CNS
UACC-257 melanoma = system: UACC-257 melanoma
M14 melanoma = system: M14 melanoma
HCT-15 colon = system: HCT-15 colon
HT29 colon = system: HT29 colon
SNB-75 CNS = system: SNB-75 CNS
SNB-19 CNS = system: SNB-19 CNS
U251 CNS = system: U251 CNS
PC-3 prostate = system: PC-3 prostate
SK-MEL-5 melanoma = system: SK-MEL-5 melanoma
UACC-62 melanoma = system: UACC-62 melanoma
LOX IMVI melanoma = system: LOX IMVI melanoma
SK-MEL-28 melanoma = system: SK-MEL-28 melanoma
DU-145 prostate = system: DU-145 prostate
K-562 leukemia = system: K-562 leukemia

Measured: growth

c1ccc2c(c1)oc1cc3c(cc12)nnc1cccn13
inactive: MALME-3M melanoma 93.8% | MDA-MB-231 breast 101% | RXF 393 renal 127% | SF-268 CNS 105% | SF-295 CNS 101% | SF-539 CNS 95.1% | UACC-257 melanoma 95.7% | M14 melanoma 98.7% | HCT-15 colon 104% | HT29 colon 103% | SNB-75 CNS 91.7% | SNB-19 CNS 108% | U251 CNS 97.2% | PC-3 prostate 100% | SK-MEL-5 melanoma 98.2% | UACC-62 melanoma 106% | LOX IMVI melanoma 112% | SK-MEL-28 melanoma 116%

CC(C)=CCC/C(C)=C/CC/C(C)=C/CC/C(C)=C/C=C/C=C(\C)CC/C=C(\C)CC/C=C(\C)CCC=C(C)C
inactive: UACC-62 melanoma 75.8% [100 µM] and 45% [100 µM]

CC(=O)OCC1O[C@@H]([S-])C(OC(C)=O)[C@H](OC(C)=O)[C@@H]1OC(C)=O.[Au+].c1ccc(CN2[CH-]N(Cc3ccccc3)C(c3ccccc3)=C2c2ccccc2)cc1
inactive: SF-295 CNS 31.1%

C=C1C(=O)OC2/C=C(/C)C3(O)OC(C)(CC(OC(=O)C(C)C)C12)CC3OC(C)=O (configuration not stated)
active: UACC-62 melanoma -93% [100 µM]

O=[N+]([O-])c1ccc(O)c2ncccc12
inactive: DU-145 prostate 75.8% | MALME-3M melanoma 52.2% | MDA-MB-231 breast 46% | RXF 393 renal 92.4% | SF-268 CNS 50.2% | SF-295 CNS 24.5% | SF-539 CNS 42.2% | UACC-257 melanoma 73.6% | M14 melanoma 47.3% | HCT-15 colon 31.5% | HT29 colon 81% | SNB-75 CNS 84.1% | SNB-19 CNS 37.9% | PC-3 prostate 37.9% | SK-MEL-5 melanoma 56.4% | LOX IMVI melanoma 46.8% | SK-MEL-28 melanoma 81.7%

Brc1ccc(Br)nn1
active: DU-145 prostate -91% | MALME-3M melanoma -91% | MDA-MB-231 breast -65.6% | RXF 393 renal -89.8% | SF-268 CNS -74.4% | SF-295 CNS -10.9% | SF-539 CNS -53.1% | UACC-257 melanoma -68.4% | M14 melanoma -76.4% | HCT-15 colon -100% | HT29 colon -37.2% | U251 CNS -67.5% | PC-3 prostate -36.8% | SK-MEL-5 melanoma 8.56% | LOX IMVI melanoma -93.7% | SK-MEL-28 melanoma -75.9%
inactive: SNB-75 CNS 37.7% | SNB-19 CNS 17.7%

CCOc1ccc(/C=N\N2CCCCCC2)cc1OCC
inactive: DU-145 prostate 108% | MDA-MB-231 breast 77.7% | RXF 393 renal 103% | SF-268 CNS 102% | SF-295 CNS 104% | SF-539 CNS 97.2% | UACC-257 melanoma 96.2% | M14 melanoma 105% | HCT-15 colon 62.1% | HT29 colon 100% | SNB-75 CNS 85.2% | SNB-19 CNS 96.2% | U251 CNS 86% | SK-MEL-5 melanoma 83.1% | UACC-62 melanoma 75.1% | SK-MEL-28 melanoma 95.5%

CC(C)N1CCN(c2ccc(OC[C@H]3CO[C@](Cn4cncn4)(c4ccc(Cl)cc4Cl)O3)cc2)CC1
active: UACC-257 melanoma -28.4%
inactive: DU-145 prostate 111% | MALME-3M melanoma 86.1% | MDA-MB-231 breast 65.8% | RXF 393 renal 74.7% | SF-268 CNS 102% | SF-295 CNS 89% | SF-539 CNS 79.4% | M14 melanoma 52.8% | HCT-15 colon 62.3% | HT29 colon 21.5% | SNB-19 CNS 97.7% | SK-MEL-5 melanoma 47.9% | UACC-62 melanoma 71.6% | LOX IMVI melanoma 86.5% | SK-MEL-28 melanoma 63.2%

Cc1ccc(C(=O)O[C@H](C(=O)O)[C@H](OC(=O)c2ccc(C)cc2)C(=O)O)cc1
inactive: MDA-MB-231 breast 113% | SNB-19 CNS 102%

CC1SC(c2ccc(Cl)cc2)N(CCc2cccs2)C1=O (configuration not stated)
active: K-562 leukemia 7.81% | MALME-3M melanoma -32.8% | MDA-MB-231 breast -4.43% | RXF 393 renal -35.7% | SF-295 CNS -2.2% | SF-539 CNS -49.7% | UACC-257 melanoma -28.7% | M14 melanoma -12.8% | HCT-15 colon 1.46% | HT29 colon -40.2% | U251 CNS -8.49% | PC-3 prostate -1.67% | UACC-62 melanoma -46.3% | LOX IMVI melanoma -85.2% | SK-MEL-28 melanoma 8.16%
inactive: SF-268 CNS 14.3% | SNB-19 CNS 12.4%

OC[C@@H](O)[C@@H](O)CO
inactive: DU-145 prostate 111% | MALME-3M melanoma 97.3% | MDA-MB-231 breast 94.7% | RXF 393 renal 110% | SF-268 CNS 108% | SF-295 CNS 94.7% | SF-539 CNS 102% | UACC-257 melanoma 105% | M14 melanoma 106% | HCT-15 colon 102% | SNB-75 CNS 100% | SNB-19 CNS 98.3% | U251 CNS 98.7% | PC-3 prostate 97.2% | SK-MEL-5 melanoma 104% | UACC-62 melanoma 98.3% | LOX IMVI melanoma 91.3%

CCCCCCCCCCCCCCCC[N+]1(C)CCOCC1
inactive: DU-145 prostate 28.7% | SF-295 CNS 19.8% | UACC-257 melanoma 49.4% | HCT-15 colon 40.4% | SNB-75 CNS 11.7% | SK-MEL-5 melanoma 40% | UACC-62 melanoma 46.9% | SK-MEL-28 melanoma 86%
active: MALME-3M melanoma -2.82% | MDA-MB-231 breast -7.42% | RXF 393 renal -79.9% | SF-268 CNS -34.5% | SF-539 CNS -1.77% | M14 melanoma 1.49% | HT29 colon 1.36% | SNB-19 CNS -29.1% | PC-3 prostate -52% | LOX IMVI melanoma -79%

C1CCC([PH+](C2CCCCC2)C2CCCCC2[PH+](C2CCCCC2)C2CCCCC2)CC1.[Au].[CH-]1CCCCC1CC1CCCC[N-]1 (configuration not stated)
inactive: SNB-75 CNS 19.8%

COc1ccc2c3c(c(=O)n(C)c2c1OC)C=CC(C)(C)O3
active: UACC-62 melanoma 0.949% [100 µM] and 6.15% [100 µM]

O=C(O)C[C@H](O)C[C@H](O)/C=C/c1c(C2CC2)nc2ccccc2c1-c1ccc(F)cc1
active: MDA-MB-231 breast -47.7%
inactive: DU-145 prostate 113% | MALME-3M melanoma 104% | RXF 393 renal 63.5% | SF-268 CNS 31.9% | SF-295 CNS 22.9% | SF-539 CNS 81.2% | UACC-257 melanoma 95.5% | M14 melanoma 90.8% | HCT-15 colon 46.5% | HT29 colon 107% | SNB-75 CNS 103% | SNB-19 CNS 74.9% | U251 CNS 42.8% | PC-3 prostate 26.9% | SK-MEL-5 melanoma 67.6% | LOX IMVI melanoma 34.5% | SK-MEL-28 melanoma 113%

OB(O)c1ccccc1
inactive: DU-145 prostate 111% | MALME-3M melanoma 102% | MDA-MB-231 breast 114% | RXF 393 renal 123% | SF-268 CNS 106% | SF-295 CNS 97.7% | SF-539 CNS 106% | UACC-257 melanoma 99.4% | M14 melanoma 108% | HCT-15 colon 102% | HT29 colon 101% | SNB-75 CNS 101% | SNB-19 CNS 114% | U251 CNS 101% | PC-3 prostate 101% | SK-MEL-5 melanoma 113% | UACC-62 melanoma 109% | LOX IMVI melanoma 101% | SK-MEL-28 melanoma 117%

CSC1=CC(=O)c2ccccc2C1=O
active: MALME-3M melanoma -0.209% | MDA-MB-231 breast -14.5%
inactive: DU-145 prostate 95.5% | RXF 393 renal 98.3% | SF-268 CNS 69% | SF-295 CNS 93.7% | SF-539 CNS 97.1% | UACC-257 melanoma 42% | M14 melanoma 94.7% | HCT-15 colon 101% | HT29 colon 103% | SNB-19 CNS 94.2% | U251 CNS 92.2% | PC-3 prostate 67.3% | SK-MEL-5 melanoma 89.4% | UACC-62 melanoma 79.7% | LOX IMVI melanoma 68.5% | SK-MEL-28 melanoma 113%

CC(=O)OCC1OC([S-])C(OC(C)=O)C(OC(C)=O)C1OC(C)=O.[Au+].c1ccc(CN2[CH-]N(Cc3ccccc3)C(c3ccccc3)=C2c2ccccc2)cc1
active: SF-295 CNS -11.3% [4.75 µM]

COc1cc(-c2nc(Nc3nc4ccccc4[nH]3)nc(N)c2C#N)cc(OC)c1OC
active: RXF 393 renal -1.43%
inactive: DU-145 prostate 61.8% | MALME-3M melanoma 65% | MDA-MB-231 breast 53% | SF-268 CNS 71.2% | SF-295 CNS 18.1% | SF-539 CNS 58.9% | UACC-257 melanoma 69.5% | M14 melanoma 53% | HCT-15 colon 59.1% | SNB-75 CNS 29.2% | SNB-19 CNS 69.2% | U251 CNS 56.8% | PC-3 prostate 44.7% | UACC-62 melanoma 44.5% | LOX IMVI melanoma 69.5% | SK-MEL-28 melanoma 72%
